# Data published in paper PMC7862700, “An all-to-all approach to the identification of sequence-specific readers for epigenetic DNA modifications on cytosine”.
# What was measured:
# Assay in all cases: DAPPL (digital affinity profiling via proximity ligation, sequencing); 10 mM Tris-HCl pH 7.5, 50 mM NaCl, 1 mM DTT, 4% glycerol, room temperature, 30 min; GST-TFs on glutathione beads, 16-mer random dsDNA library, 0.1% formaldehyde crosslink after washing; high values mean tight binding
# Details in all cases: protein: recombinant; tags: N-terminal GST; dsDNA, one strand shown
# FLI1 = target: T1, FLI1 (Homo sapiens, UniProt Q01543 1-452)
# T1 sequence: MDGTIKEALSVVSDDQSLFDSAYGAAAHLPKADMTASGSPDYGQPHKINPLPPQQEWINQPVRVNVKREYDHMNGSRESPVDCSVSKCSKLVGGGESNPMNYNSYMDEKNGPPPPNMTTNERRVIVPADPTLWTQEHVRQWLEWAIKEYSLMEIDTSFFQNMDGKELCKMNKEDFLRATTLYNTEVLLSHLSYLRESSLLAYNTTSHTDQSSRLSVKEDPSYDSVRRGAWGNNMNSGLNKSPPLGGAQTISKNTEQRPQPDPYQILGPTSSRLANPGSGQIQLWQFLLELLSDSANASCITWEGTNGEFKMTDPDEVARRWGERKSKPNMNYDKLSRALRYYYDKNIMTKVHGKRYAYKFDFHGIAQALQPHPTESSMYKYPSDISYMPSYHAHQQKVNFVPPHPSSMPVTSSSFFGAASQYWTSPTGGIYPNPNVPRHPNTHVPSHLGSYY
# Outline: (§1)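 Sequencing on an Illumina NextSeq500 followed washing, crosslinking with 0.1% formaldehyde, proximity ligation (BsaI/T4 ligase, 1 h, 37 °C) and PCR amplification of pools that had been incubated for 30 min at room temperature with 200 nmole of a random double-stranded 16-mer DNA library in Tris/NaCl/DTT/glycerol buffer. Each pool held DNA-barcoded human transcription factors, expressed in yeast as GST fusions and captured on glutathione beads, plus a tag-only sample. Binding signal is a hexamer's read frequency for a factor divided by its frequency in the tag-only sample.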
# ELK1 = target: T2, ELK1 (Homo sapiens, UniProt P19419 1-428)
# T2 sequence: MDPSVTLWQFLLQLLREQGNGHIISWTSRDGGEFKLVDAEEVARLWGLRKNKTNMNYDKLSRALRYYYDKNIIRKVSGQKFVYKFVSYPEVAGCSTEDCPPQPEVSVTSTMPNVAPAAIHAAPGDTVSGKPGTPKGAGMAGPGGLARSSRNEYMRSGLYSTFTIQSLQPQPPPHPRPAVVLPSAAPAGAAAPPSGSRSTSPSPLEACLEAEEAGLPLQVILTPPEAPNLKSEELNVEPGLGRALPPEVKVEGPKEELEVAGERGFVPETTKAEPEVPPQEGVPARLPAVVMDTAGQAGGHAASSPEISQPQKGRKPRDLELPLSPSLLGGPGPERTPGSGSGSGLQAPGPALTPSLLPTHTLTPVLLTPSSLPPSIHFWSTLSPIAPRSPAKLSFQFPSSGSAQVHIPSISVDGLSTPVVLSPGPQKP
# Outline: as §1
# GABPA = target: T3, GABPA (Homo sapiens, UniProt Q06546 1-454)
# T3 sequence: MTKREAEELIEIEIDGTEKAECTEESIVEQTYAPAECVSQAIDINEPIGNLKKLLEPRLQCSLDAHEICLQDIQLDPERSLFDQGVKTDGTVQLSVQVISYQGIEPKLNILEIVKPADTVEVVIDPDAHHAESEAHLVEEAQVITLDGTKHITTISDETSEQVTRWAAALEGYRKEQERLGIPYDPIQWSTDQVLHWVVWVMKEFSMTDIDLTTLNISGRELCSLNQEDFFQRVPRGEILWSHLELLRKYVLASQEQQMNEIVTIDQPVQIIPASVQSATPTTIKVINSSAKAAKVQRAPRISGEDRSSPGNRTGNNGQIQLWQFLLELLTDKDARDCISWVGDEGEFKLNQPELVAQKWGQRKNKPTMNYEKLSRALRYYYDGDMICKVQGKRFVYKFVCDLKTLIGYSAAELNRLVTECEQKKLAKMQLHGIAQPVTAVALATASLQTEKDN
# Outline: as §1
# ERG = target: T4, ERG (Homo sapiens, UniProt P11308 1-479)
# T4 sequence: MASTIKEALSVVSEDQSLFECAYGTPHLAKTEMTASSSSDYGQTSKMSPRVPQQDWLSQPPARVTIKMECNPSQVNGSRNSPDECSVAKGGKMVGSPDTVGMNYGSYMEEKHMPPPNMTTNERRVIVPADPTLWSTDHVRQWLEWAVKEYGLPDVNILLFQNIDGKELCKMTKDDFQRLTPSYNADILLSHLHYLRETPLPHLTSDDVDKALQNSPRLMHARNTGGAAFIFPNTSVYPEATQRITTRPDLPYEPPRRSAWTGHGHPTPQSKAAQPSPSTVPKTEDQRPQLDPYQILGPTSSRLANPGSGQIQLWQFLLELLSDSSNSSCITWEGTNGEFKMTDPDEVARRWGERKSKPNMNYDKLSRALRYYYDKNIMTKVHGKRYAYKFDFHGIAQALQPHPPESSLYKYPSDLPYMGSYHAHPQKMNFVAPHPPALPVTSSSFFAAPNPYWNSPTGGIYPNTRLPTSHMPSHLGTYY
# Outline: as §1
# ELF1 = ELF1 (Homo sapiens, UniProt P32519 1-619)
# Outline: as §1
# EHF = target: T5, EHF (Homo sapiens, UniProt Q9NZC4 1-300)
# T5 sequence: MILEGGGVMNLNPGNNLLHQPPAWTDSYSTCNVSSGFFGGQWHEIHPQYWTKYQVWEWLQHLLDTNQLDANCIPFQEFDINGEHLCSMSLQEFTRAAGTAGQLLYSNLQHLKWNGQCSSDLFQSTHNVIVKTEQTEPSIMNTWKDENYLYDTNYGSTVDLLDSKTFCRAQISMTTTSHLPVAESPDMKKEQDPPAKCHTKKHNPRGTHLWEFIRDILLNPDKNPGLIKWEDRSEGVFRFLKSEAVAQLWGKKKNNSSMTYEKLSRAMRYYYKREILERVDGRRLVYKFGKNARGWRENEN
# Outline: as §1
# SPI1 = SPI1 (Homo sapiens, UniProt P17947 1-270)
# Outline: as §1
# SPIB = SPIB (Homo sapiens, UniProt Q01892 1-262)
# Outline: as §1
# ELK3 = target: T6, ELK3 (Homo sapiens, UniProt P41970 1-407)
# T6 sequence: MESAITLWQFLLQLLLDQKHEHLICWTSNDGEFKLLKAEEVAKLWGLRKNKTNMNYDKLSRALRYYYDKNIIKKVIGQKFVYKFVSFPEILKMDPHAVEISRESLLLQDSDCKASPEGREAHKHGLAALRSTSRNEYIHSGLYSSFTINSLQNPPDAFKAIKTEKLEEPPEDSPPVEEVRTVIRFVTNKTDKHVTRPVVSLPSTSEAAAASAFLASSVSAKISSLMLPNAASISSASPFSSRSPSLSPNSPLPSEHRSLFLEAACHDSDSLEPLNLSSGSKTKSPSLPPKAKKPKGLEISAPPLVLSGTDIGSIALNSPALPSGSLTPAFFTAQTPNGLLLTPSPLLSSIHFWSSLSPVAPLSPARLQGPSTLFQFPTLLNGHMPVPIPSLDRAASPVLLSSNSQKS
# Outline: as §1
# ELF1, sequence (P32519 whole entry): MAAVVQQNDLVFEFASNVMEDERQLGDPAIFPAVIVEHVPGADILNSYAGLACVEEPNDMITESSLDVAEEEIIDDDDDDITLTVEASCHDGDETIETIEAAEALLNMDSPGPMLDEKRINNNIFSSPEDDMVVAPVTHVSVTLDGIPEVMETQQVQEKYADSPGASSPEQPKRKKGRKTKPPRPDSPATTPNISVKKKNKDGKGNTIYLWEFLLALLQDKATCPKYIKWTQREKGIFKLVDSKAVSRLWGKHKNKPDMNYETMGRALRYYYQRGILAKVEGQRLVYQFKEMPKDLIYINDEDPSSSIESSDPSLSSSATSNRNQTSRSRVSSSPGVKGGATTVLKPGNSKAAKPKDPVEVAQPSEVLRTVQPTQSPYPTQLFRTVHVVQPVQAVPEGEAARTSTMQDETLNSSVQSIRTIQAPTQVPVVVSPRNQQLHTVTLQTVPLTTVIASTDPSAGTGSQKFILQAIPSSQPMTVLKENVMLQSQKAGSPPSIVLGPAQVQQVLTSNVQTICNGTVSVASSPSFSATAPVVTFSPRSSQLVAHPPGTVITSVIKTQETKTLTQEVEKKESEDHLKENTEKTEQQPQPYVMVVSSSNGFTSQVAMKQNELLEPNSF
# SPIB, sequence (Q01892 whole entry): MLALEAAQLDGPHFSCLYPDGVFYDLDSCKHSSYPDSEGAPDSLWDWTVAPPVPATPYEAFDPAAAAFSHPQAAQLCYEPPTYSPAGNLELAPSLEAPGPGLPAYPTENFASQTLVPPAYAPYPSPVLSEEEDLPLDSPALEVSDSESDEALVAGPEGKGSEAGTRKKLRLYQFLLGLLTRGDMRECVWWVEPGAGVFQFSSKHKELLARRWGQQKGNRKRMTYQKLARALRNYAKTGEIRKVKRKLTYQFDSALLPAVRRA
sequence,measurement,setting,value
TATTCT,binding signal,FLI1,"1.45 fold enrichment (6-mer frequency, TF over GST control)"
same,binding signal,ELK1,"1.28 fold enrichment (6-mer frequency, TF over GST control)"
same,binding signal,GABPA,"1.43 fold enrichment (6-mer frequency, TF over GST control)"
same,binding signal,ERG,"1.31 fold enrichment (6-mer frequency, TF over GST control)"
same,binding signal,ELF1,"1.33 fold enrichment (6-mer frequency, TF over GST control)"
same,binding signal,EHF,"1.39 fold enrichment (6-mer frequency, TF over GST control)"
same,binding signal,SPI1,"1.31 fold enrichment (6-mer frequency, TF over GST control)"
same,binding signal,SPIB,"1.19 fold enrichment (6-mer frequency, TF over GST control)"
same,binding signal,ELK3,"1.33 fold enrichment (6-mer frequency, TF over GST control)"
